Compound activity (PubChem)
Only a selection was taken, and hits are over-represented in it overall.
a7 integrin act: integrin-mediated muscular dystrophy alleviation activation. Potency, µM (highest dose often 38.3 µM), without a hit: at the highest dose activation, hits mostly activators. alpha7betagal myoblasts, beta-gal FDG fluorescence, 48 h. AID 624291. 350,000 compounds, 0.064% hits;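 further: potency means the concentration at half of the fitted maximal effect; 100% = response of the positive control SU9516; nearly all actives have a fitted effect of over 60% in size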
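alpha7betagal+/- myoblasts (passage 13, 250/well) treated 48 h at 37C with compounds at 1:260 dilution of DMSO stock. Lysed, then beta-galactosidase activity read as FDG fluorescence (ex 480/em 540) after 30 min, with pre-read for autofluorescence.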
VP16 counter: inhibits Gal4-VP16 luciferase reporter, ROR gamma counter-screen; Drosophila S2 Gal4-VP16 UAS-luciferase, luminescence, 20 h; 310,000 compounds, 3.5% hits; Potency, µM (highest dose often 53.6 µM), without a hit: top-dose activity, negative = inhibition, usual class: inhibitors;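 further: Gal4-VP16 expression switched on by copper sulfate through the metallothionein promoter; potency means the concentration at half of the fitted maximal effect; on the % scale 0 is the no-effect control and ±100 the full control effect; nearly all actives have a fitted effect of over 50% in size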
Giardia killer: Giardia lamblia killing | AID 540267 | 340,000 compounds, 0.15% hits | Giardia lamblia trophozoite viability | activity change, % at 7.66 µM, hits read low; in the data active means activity change below about -80%; inconclusive means between about -30% and that limit;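 further: parasites exposed to compound for two days anaerobically before the ATP read; on the % scale 0 is the no-effect control and ±100 the full control effect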
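Trophozoite viability was measured as ATP-dependent luminescence, read 15-30 min after reagent addition. Before that, parasites at 100 cells/well were exposed to compounds for 48 h, anaerobically, at 37 deg C.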
RORg inh: ROR gamma (mouse) transcription inhibition | P51450 | Drosophila S2 Gal4-RORgamma UAS-luciferase reporter, 20 h | Potency, µM (highest dose often 53.6 µM), for the others: top-dose activity change, negative = inhibition, hits mostly inhibitors | 310,000 compounds, 5.4% hits; further: potency means the concentration at half of the fitted maximal effect; on the % scale 0 is the no-effect control and ±100 the full control effect; nearly all actives have a fitted effect of over 60% in size
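Compounds are pin-transferred onto Drosophila Schneider cells expressing a copper-inducible Gal4–ROR gamma transactivation domain fusion. After 1 hr, copper sulfate is added to 700 uM final; luciferase is read 20 hr later.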
ERG-DNA inh: ERG Ets/DNA interaction inhibition; P11308; fluorescence polarization, His-ERG Ets domain / labelled DNA; Potency, µM (doses to about 76.9 µM), for inactives: at the top dose FP activity, negative = inhibition, usual class: inhibitors; 370,000 compounds, 0.028% hits; active means well fitted inhibition curve with a large enough effect in the polarisation, with a control signal flat; inconclusive means small, poorly fitted or top-dose-only effect, or effect the other way, or a change in a side signal; inactive means no such curve, though single readings can be large or run the other way; the % refers to the polarisation;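 further: polarization taken with two DNA probes labelled with fluorescein and Texas red; potency means the concentration at half of the fitted maximal effect; % of control where 0% means no effect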
Target sequence (P11308 whole entry, looked up, the tested form may be a part): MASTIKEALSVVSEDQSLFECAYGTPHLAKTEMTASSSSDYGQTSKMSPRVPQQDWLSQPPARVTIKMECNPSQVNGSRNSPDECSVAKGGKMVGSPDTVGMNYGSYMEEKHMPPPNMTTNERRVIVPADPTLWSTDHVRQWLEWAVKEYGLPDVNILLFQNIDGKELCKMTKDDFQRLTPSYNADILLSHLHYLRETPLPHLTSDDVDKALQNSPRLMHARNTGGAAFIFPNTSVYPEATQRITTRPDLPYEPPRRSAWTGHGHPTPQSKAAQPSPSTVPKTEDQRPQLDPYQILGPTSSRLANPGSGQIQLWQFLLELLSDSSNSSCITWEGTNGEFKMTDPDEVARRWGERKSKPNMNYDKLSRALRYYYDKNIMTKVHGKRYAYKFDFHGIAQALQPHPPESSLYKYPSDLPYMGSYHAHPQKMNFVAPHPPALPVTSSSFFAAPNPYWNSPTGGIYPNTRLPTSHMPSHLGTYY
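His-tagged ERG Ets domain (1 uM in the protein solution; 300mM KCl, 50mM Tris-HCl, 1mM EDTA, 1mM DTT, pH 7.5) received compound, then a probe mix of 5 nM fluorescein-DNA and 100nM Texas-615-DNA. Fluorescence polarization was read for both dyes.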
Starred values were filed as active, the others as inactive; ? = inconclusive; / = no result shown; [ ] = dose if it differs, or a comment. Unless noted, the call rests on the fitted dose curve; in most records, active means well fitted curve in the direction sought with a large enough effect; inconclusive means small, poorly fitted or top-dose-only effect, or another doubt; inactive means no such curve, though single readings can be large; an effect the other way counts as inactive or inconclusive.

SMILES | a7 integrin act | VP16 counter | Giardia killer | RORg inh | ERG-DNA inh
COc1ccc(C(=O)NC(=S)NCc2ccco2)cc1Br | -38% | 6.3µM* | -7 | 3.5µM* | 0%
CC(C)c1ccccc1NC(=S)N1CCN(Cc2ccc3c(c2)OCO3)CC1 | -2% | ? | -2 | 11µM* | -4%
Cc1ccnc(NC(=O)c2cc3cc(F)ccc3s2)c1 | ? | ? | -16 | 3.2µM* | -13%
Cc1c(C(=O)N2CCOCC2)c(S(=O)(=O)Nc2cccc(Br)c2)c(C)n1C | ? | -16% | -1 | 0% | 36%
Cc1ccc(/C=N/NC(=O)Cc2ccc(O)cc2)s1 | 0% | 6% | 8 | 4% | -3%
COc1ccc(C(CNCC(O)COc2c(C)ccc(C)c2C)N(C)C)cc1 (centres undefined) | -59% | 15% | 3 | -28% | 3%
COc1ccc(-n2cnc(N)c2C(=O)c2cccc([N+](=O)[O-])c2)cc1 | 0% | -19% | 10 | 11µM* | 7%
COc1ccccc1-c1nn(CCC(=O)Nc2ccccc2)c2nc(C)cc(C)c12 | / | / | / | / | 5%
COc1ccc(-c2cn(-c3ccc(C)c(Cl)c3)c(=S)[nH]2)cc1OC | -8% | 10µM* | -11 | ? | 4%
O=C(Nc1cccc(F)c1)N1CCCC2(CCN(C(=O)c3cc(C(F)(F)F)cc(C(F)(F)F)c3)CC2)C1 | / | -7% | / | -1% | /
CC(=O)c1nnn(-c2ccc([N+](=O)[O-])cc2C)c1C | 12% | -8% | -16 | 2% | -3%
Cc1cc(NC(=O)CCC(=O)N(C2CC2)C(C(=O)NC(C)(C)C)c2ccccc2Cl)no1 (centres undefined) | -12% | -3% | -7 | 8% | 3%
CCc1ccc(OCC(=O)N/N=C(\C)c2ccc3c(c2)OCCO3)cc1 | 6% | 2% | 3 | 33% | -10%
C/C=C1/C(=O)C[C@H]2[C@@H]3CCC4=CC(=O)CC[C@]4(C)[C@H]3CC[C@]12C | / | -10% | / | -7% | /
O=C(CN1CCN(C(=O)C2CCCO2)CC1)Nc1ccc(Cl)c(Cl)c1 (centres undefined) | -12% | / | -10 | / | -8%
O=C(NCc1ccco1)Nc1cccc(-c2ccccc2)c1 | 11% | / | 11 | / | 9%
CCCCN(C(=O)COC(=O)CSc1ccc([N+](=O)[O-])cc1)c1c(N)n(CCC)c(=O)[nH]c1=O | 3% | / | 1 | / | -9%
Cc1cc(=O)n2[nH]cc(-c3ccccc3)c2n1 | -2% | ? | -5 | ? | 3%
OC(c1cc(-c2ccc(C(F)(F)F)cc2)nc(C(F)(F)F)c1)C1CCCCN1 (centres undefined) | -61% | 22µM* | -3 | ? | 0%
Cc1cc2cc(CNS(=O)(=O)c3ccc4ccccc4c3)ccc2n1C | 8% | 4% | -29 | 30% | ?
FC(F)(F)c1cc(CCN2C(=S)NC[C@@H]2Cc2ccccc2)cc(C(F)(F)F)c1 | -23% | 2.8µM* | 7 | 3.5µM* | -9%
Cc1ccc(CN=c2c([N+](=O)[O-])nn(-c3cccc(C)c3)n2O)cc1 | 2% | ? | -83* | 3% | 2%
Cc1ccccc1C1C(C#N)=C2N=C(N)c3c(sc4c3CCCCC4)N2C2=C1C(=O)CCC2 (centres undefined) | 12% | ? | 2 | 14µM* | 0%
O=C(NCCCCN1CCOCC1)c1cc2ccccc2o1 | / | -5% | / | 8% | /
O=C(Nc1ccc(F)cc1)C1CCCCC1 | 10% | -11% | -8 | 10% | 1%
SMILES | a7 integrin act | VP16 counter | Giardia killer | RORg inh | ERG-DNA inh
COc1ccccc1CNC(=O)C1CC2Cn3c(nc4cc(Cl)c(Cl)cc43)C2N1C (centres undefined) | -19% | / | 2 | / | 13%
Cc1nc(NC(=O)CSc2cc(C)c3ccccc3n2)c(Cl)cc1Cl | 20% | ? | -6 | 2.5µM* | 1%
CCOc1ccc(C2C(C(C)=O)=C(O)C(=O)N2CCc2c[nH]c3ccccc23)cc1 (centres undefined) | -20% | -12% | 3 | 1% | -2%
CCOc1ccc(S(=O)(=O)Nc2ccccc2C(=O)N/N=C/c2c(OC)ccc3ccccc23)cc1 | -1% | 5.6µM* | -4 | 6.3µM* | -6%
CCOc1ccc(Br)cc1S(=O)(=O)Nc1cccc(S(=O)(=O)N2CCOCC2)c1 | 3% | / | 4 | / | 2%
O=S(=O)(NCCS(=O)(=O)N1CCN(c2cccc(Cl)c2)CC1)c1ccc(F)cc1 | / | / | / | / | -3%
O=C(NCCNC(=O)c1ccco1)c1ccco1 | 5% | 7% | -1 | 16µM* | -3%
O=C(N/N=C/c1cc(Br)c(O)c(Br)c1O)c1ccc2c(c1)OCCO2 | -36% | 3.2µM* | -6 | 4.5µM* | -15%
O=C(CCCn1c(=S)[nH]c2ccsc2c1=O)Nc1ccc(F)cc1 | 27% | / | / | / | /
CC1(C)C2CC=C(/C=N/NC(=O)c3ccccc3O)C1C2 (centres undefined) | 13% | ? | 30 | 8.9µM* | 5%
Clc1ccc(Sc2cc(Cl)c(Cl)cc2Cl)cc1 | / | -1% | / | -12% | /
Cc1nc2c(-c3ccccc3)cnn2c(N)c1-c1ccccc1 | 17% | ? | -29 | 0.79µM* | -1%
Cc1ccccc1C(=O)N(CC(=O)Nc1sc(C)c(C)c1C(N)=O)C1CCCC1 | 15% | 13% | -4 | 29% | 1%
O=C(Cc1csc(Nc2nc(=S)[nH]c3ccccc23)n1)NCc1cccc(Cl)c1 | -14%[7.66 µM] | ? | -2 | 6.3µM* | -17%
COC(=O)c1ccc2nc(NC(=O)C(C)(C)C)sc2c1 | -51% | 7.1µM* | ? | 2µM* | 10%
Fc1ccc(NC(=S)NCCc2ccccc2)c(F)c1F | -40% | -6% | 18 | -5% | /
CCCCOc1ccc(/C=N/NC(=O)c2csc(C)c2C)cc1 | -38% | ? | -4 | 11µM* | -3%
Fc1ccccc1NC(=S)Nc1ccc(Br)cc1 | -43% | ? | 0 | 11µM* | 0%
NC(=O)COc1ccc(C(=O)/C=C2/C(=O)Nc3ccccc32)cc1 | -63% | ? | -8 | 7.9µM* | 4%
COC(=O)C(C(=O)OC)C(Cc1cc(F)cc(F)c1F)NC=O (centres undefined) | / | -1% | / | -8% | /
CC(=O)Nc1ccc(C(=O)COC(=O)c2ccco2)c(F)c1 | -16% | / | 9 | / | -16%
O=C1C2CCCN2C(=S)N1C1CCCCC1 (centres undefined) | -2% | -9% | 5 | 21% | 0%
O=C(CSc1nc2c([nH]c3ccccc32)c(=O)n1-c1ccc(F)cc1)NC1CCCCC1 | / | / | / | / | 2%
C[C@H](C(=O)O)c1ccc2cc(O)ccc2c1 | / | -11% | / | -23% | /
CCOC(=O)C1=C(C)C(c2ccccc2)NC(=S)N1 (centres undefined) | -16%[7.66 µM] | ? | 15 | 7.1µM* | -4%
O=C(Nc1ncc(Cc2cccc(Cl)c2)s1)C1=NCCN1 | -52% | 5µM* | 14 | 2.5µM* | /
CCc1ccc(CN(C)Cc2nc(COc3ccccc3)no2)nc1 | 3% | 6% | -4 | 13µM* | -1%
